Records with an inconclusive call do not appear. The source holds several records for some structures; these can differ, active in one and inactive in another. The source made the active and inactive calls. How the source made its calls: active means hit-call score of the fitted dose curve at least 0.9, where 1 is the maximum; inconclusive means response in the unintended direction; inactive means score below 0.9.
Each molecule was assayed against Nuclear receptor subfamily 4 group A member 2 (Homo sapiens) (UniProt P43354) (assay: ATG_NURR1_TRANS: Attagene TRANS-FACTORIAL HepG2 Assay for human Nuclear Receptor Related Protein 1 (NURR1) (AID 2282985)). Settings: HepG2 Attagene TRANS reporter, mRNA readout.
Chain of Nuclear receptor subfamily 4 group A member 2 (Homo sapiens) (P43354 whole entry, looked up): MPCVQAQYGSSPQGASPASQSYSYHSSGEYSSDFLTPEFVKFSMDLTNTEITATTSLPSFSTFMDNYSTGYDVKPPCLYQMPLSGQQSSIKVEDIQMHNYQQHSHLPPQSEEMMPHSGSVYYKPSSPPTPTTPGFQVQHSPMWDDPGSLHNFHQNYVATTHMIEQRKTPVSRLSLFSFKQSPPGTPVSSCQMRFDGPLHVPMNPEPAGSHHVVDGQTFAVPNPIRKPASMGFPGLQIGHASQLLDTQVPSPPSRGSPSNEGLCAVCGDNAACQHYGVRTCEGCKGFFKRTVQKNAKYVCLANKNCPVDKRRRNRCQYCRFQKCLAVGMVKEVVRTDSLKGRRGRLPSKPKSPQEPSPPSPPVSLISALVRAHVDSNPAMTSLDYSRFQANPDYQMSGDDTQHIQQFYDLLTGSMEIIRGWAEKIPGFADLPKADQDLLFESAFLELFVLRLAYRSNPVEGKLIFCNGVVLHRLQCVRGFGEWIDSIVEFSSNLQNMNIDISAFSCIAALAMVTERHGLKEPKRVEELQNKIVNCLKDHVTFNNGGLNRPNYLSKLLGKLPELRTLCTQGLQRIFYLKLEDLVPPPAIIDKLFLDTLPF
Experimental: ATG_TRANS is a cell-based, multiplexed-readout assay that uses HepG2, a human liver cell line, with measurements taken at 24 hours after chemical dosing in a 24-well plate.ATG_NURR1_TRANS is one of 30 assay component(s) measured or calculated from the ATG_TRANS assay. It is designed to make measurements of mRNA induction, a form of inducible reporter, as detected with fluorescence intensity signals by Reverse transcription polymerase chain reaction (RT-PCR) and Capillary electrophoresis technology.Data from the assay component ATG_NURR1_TRANS was analyzed into 1 assay endpoint. This assay endpoint, ATG_NURR1_TRANS, was analyzed in the positive analysis fitting direction relative to DMSO as the negative control and baseline of activity. Using a type of inducible reporter, measures of mRNA for gain-of-signal activity can be used to understand the reporter gene at the transcription factor-level as they relate to the gene NR4A2. Furthermore, this assay endpoint can be referred to as a primary readout, because this assay has produced multiple assay endpoints where this one serves a reporter gene function. To generalize the intended target to other relatable targets, this assay endpoint is annotated to the nuclear receptor intended target family, where the subfamily is orphan.
Human liver HepG2 cells are transiently transfected with multiple reporter transcription units (MRTUs) in 6-well plates using FuGene 6 reagent (Roche; 3 ml FuGene/1 mg DNA). The MRTU constructs are regulated by a cis-regulating element (promoter). […] A major difference between the CIS and TRANS system is that in CIS activities of endogenous TFs are measured, whereas the TRANS assay evaluates changes in activities of exogenous, chimeric NR-Gal4 proteins. […] At the end of 24 hour incubation, total RNA was isolated using TriZol reagent (Invitrogen). The isolated RNA is then reverse-transcribed using oligo(dT) primer and Mo-MLV reverse transcriptase (Invitrogen) with DNAse I (Ambion) treatment for 30 min. The one-tenth of the produced cDNA was amplified by PCR using Taq DNA polymerase (Invitrogen) and two reporter sequence-specific primers. The PCR products were fluorescently labeled by primer extension with 6-arboxyfluorescein (6-FAM) 5'-labeled reporter sequence-specific primer (2 min at 95 C, 20 s at 68 C and 10 min at 72 C) and these products were digested with 5U of HpaI (New England Biolabs) for 2h at 37 C. The fragments were purified using Qiaquick PCR columns (Qiagen), analyzed on an ABI 3130xL genetic analyzer (Applied Biosystems) with peak positions identified by using a set of X-rhodamine (ROX)-labeled MapMarker1000 molecular weight standards (BioVentures). The raw capillary electrophoresis data was processed using Attagraph software (Attagene).

Row | SMILES | outcome | AC50
1 | CCCCCCOC(=O)c1ccccc1O | inactive | 
2 | O=C(O)C(F)(OC(F)(F)C(F)(OC(F)(F)C(F)(F)C(F)(F)F)C(F)(F)F)C(F)(F)F (stereo not given) | inactive | 98.8 µM (active)
3 | COC(=O)C1CCC(C(=O)OC)CC1 (stereo not given) | inactive | 
4 | O=C(O)C(F)(F)C(F)(F)C(F)(F)C(F)(F)C(F)(F)C(F)(F)C(F)(F)C(F)(F)C(F)(F)C(F)(F)C(F)(F)C(F)(F)C(F)(F)F | inactive | 
5 | CN(C)Cc1ccccc1O | inactive | 
6 | O=C(O)C(F)(F)C(F)(F)F | inactive | 
7 | CCCCCCS | inactive | 
8 | Nc1ccc(S(=O)(=O)Nc2nccs2)cc1 | inactive | 
9 | C=CC(=O)OCC(F)(F)C(F)(F)C(F)(F)C(F)(F)COC(=O)C=C | inactive | 
10 | FC(F)(F)C(F)(F)CNCC(F)(F)C(F)(F)F | inactive | 
11 | CC(C)(C)C(=O)CC(=O)C(F)(F)C(F)(F)C(F)(F)F | inactive | 
12 | Cc1ccc(S(=O)(=O)OCC(F)(F)C(F)(F)C(F)(F)C(F)(F)C(F)(F)C(F)F)cc1 | inactive | 
13 | N=C(N)C(F)(F)C(F)(F)C(F)(F)C(F)(F)C(F)(F)C(F)(F)C(F)(F)F | inactive | 
14 | CCCCCCC(C)OC(=O)CCCCC(=O)OC(C)CCCCCC (stereo not given) | inactive | 
15 | OC[C@@H](O)[C@@H](O)[C@H](O)[C@@H](O)CO | inactive | 
16 | CC(Cc1ccc(O)c(O)c1)C(C)Cc1ccc(O)c(O)c1 (stereo not given) |  | 57.1 µM (active)
17 | OCC(F)(F)C(F)(F)C(F)(F)F | inactive | 
18 | FC(F)(F)C(F)(F)C(F)(F)C(F)(F)C(F)(F)C(F)(F)CCS | inactive | 
19 | CCO[Si](CCC(F)(F)C(F)(F)C(F)(F)C(F)(F)C(F)(F)C(F)(F)F)(OCC)OCC | inactive | 
20 | O[Si](c1ccccc1)(c1ccccc1)c1ccccc1 | inactive | 

Row | SMILES | outcome | AC50
21 | CCCCNc1ccccc1 | inactive | 
22 | CCN(Cc1cccc(S(=O)(=O)O)c1)c1ccc(C(=C2C=CC(=[N+](CC)Cc3cccc(S(=O)(=O)O)c3)C=C2)c2ccc(O)cc2S(=O)(=O)[O-])cc1 | inactive | 
23 | Cc1ccc(S(=O)(=O)NCl)cc1 | inactive | 
24 | C(=C(c1ccccc1)c1ccccc1)c1ccccc1 |  | 26.4 µM (active)
25 | O=C(O)C=C(C(F)(F)F)C(F)(F)F | inactive | 
26 | CNC(=S)NC | inactive | 
27 | Oc1ccc(Nc2ccccc2)cc1 | inactive | 
28 | FC(F)(I)C(F)(F)C(F)(F)C(F)(F)I | inactive | 
29 | C1COCCN1 | inactive | 
30 | CCc1ccc(C(c2ccc(CC)cc2)C(Cl)Cl)cc1 | inactive | 
31 | CC(C)c1ccccc1N | inactive | 
32 | [Co] | inactive | 
33 | FC(F)(F)C(F)(F)C(F)(F)C(F)(F)CCI | inactive | 
34 | CC(=O)Nc1ccc(N=Nc2cc(C)ccc2O)cc1 | inactive | 
35 | O=C(O)C(F)(F)C(F)(F)C(F)F | inactive | 
36 | CCCCOCCOCCOC(=O)CCCCC(=O)OCCOCCOCCCC | inactive | 
37 | O=C(O)C(F)(F)C(F)(F)C(F)(F)C(F)(F)C(F)(F)C(F)(F)C(F)(F)C(F)(F)C(F)(F)C(F)F |  | 28.2 µM (active)
38 | O=C(CC(=O)C(F)(F)C(F)(F)F)C(F)(F)F | inactive | 
39 | O=C(O)C(F)(F)C(F)(F)C(F)(F)F | inactive | 

Reference: PubChem BioAssay (EPA / NIEHS)
